Measurements published in PubChem BioAssay (Tox21).
Results filed as inconclusive are left out. The source made the active and inactive calls. Unless noted, calls follow the shape of the dose curve; as a rule, active = well fitted curve in the direction sought with a large enough effect in the repeat runs; inconclusive = weak or mixed curves; inactive = flat fitted curve, though single readings scatter.

Key:
[1] = qHTS assay to test for compound auto fluorescence at 535 nm (green) in HEK293 cells (AID 720680)
[2] = qHTS assay to test for compound auto fluorescence at 460 nm (blue) in HEK293 cell free culture (AID 720681)
Summary of the method: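 Blue fluorescence (Ex 405/Em 460 nm, triamterene-equivalent) was read immediately after pin transfer of compound or DMSO into medium (DMEM, 10% FBS) without cells.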

[3] = qHTS assay to test for compound auto fluorescence at 535 nm (green) in HEK293 cell free culture (AID 720682)
Summary of the method: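 Using fluorescein as calibrant, autofluorescence was quantified at 485/535 nm in cell-free DMEM containing 10% FBS after pintool addition of compound or vehicle.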

[4] = qHTS assay to test for compound auto fluorescence at 590 nm (red) in HEK293 cell free culture (AID 720683)
Summary of the method: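 Red-channel autofluorescence of compounds in culture medium (DMEM, 10% FBS), no cells, measured at 540/590 nm. Rose Bengal sodium is the reference fluorophore for equivalence.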

[5] = qHTS assay to test for compound auto fluorescence at 590 nm (red) in HepG2 cell free culture (AID 720684)
Summary of the method: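 No cells present: MEM + 10% FBS only. Compound pinned in, red label read (540/590 nm). Activity = fluorescence equivalent to Rose Bengal sodium.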

[6] = qHTS assay to test for compound auto fluorescence at 460 nm (blue) in HepG2 cell free culture (AID 720685)
Summary of the method: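 Cell-free plates of MEM plus 10% FBS received 23 nL compound or DMSO vehicle; blue-channel (405/460 nm) intensity scored against triamterene as reference fluorophore.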

[7] = qHTS assay to test for compound auto fluorescence at 535 nm (green) in HepG2 cell free culture (AID 720686)
[8] = biological target: Glucocorticoid receptor (Homo sapiens) (UniProt P04150); assay: qHTS assay to identify small molecule agonists of the glucocorticoid receptor (GR) signaling pathway (AID 720691; active = well fitted activation curve with a large enough effect in the signal ratio in the repeat runs, not every such curve was filed as active; the % refers to the signal ratio)
Summary of the method: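 Measures GR pathway activation through a GRE-beta-lactamase reporter stably integrated in HeLa cells, with 18 h compound treatment at 37 C and fluorescence detection using a FRET substrate.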

[9] = biological target: Glucocorticoid receptor (Homo sapiens) (UniProt P04150); assay: qHTS assay to identify small molecule antagonists of the glucocorticoid receptor (GR) signaling pathway (AID 720692; active = well fitted inhibition curve with a large enough effect in the signal ratio in the repeat runs, not every such curve was filed as active; the % refers to the signal ratio; also: potency is read from the fitted curve at half-maximal effect)
Summary of the method: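 Tox21 10K library screened in concentration-response for blockade of dexamethasone (5 nM final)-induced GRE-bla reporter activity in HeLa cells; 18 h treatment, fluorescence read.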

[10] = qHTS assay to test for compound auto fluorescence at 460 nm (blue) in HepG2 cells (AID 720687)
Summary of the method: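 Blue-channel autofluorescence (Ex/Em 405/460 nm, triamterene-equivalent) was measured after 1 hr compound exposure at 37 C, 5% CO2. Cells were HepG2, plated overnight at 37 C in MEM plus 10% FBS.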
% is scaled to controls: 0 for no effect and ±100 for the full control effect.

Sequence of Glucocorticoid receptor (Homo sapiens) (P04150 whole entry, looked up): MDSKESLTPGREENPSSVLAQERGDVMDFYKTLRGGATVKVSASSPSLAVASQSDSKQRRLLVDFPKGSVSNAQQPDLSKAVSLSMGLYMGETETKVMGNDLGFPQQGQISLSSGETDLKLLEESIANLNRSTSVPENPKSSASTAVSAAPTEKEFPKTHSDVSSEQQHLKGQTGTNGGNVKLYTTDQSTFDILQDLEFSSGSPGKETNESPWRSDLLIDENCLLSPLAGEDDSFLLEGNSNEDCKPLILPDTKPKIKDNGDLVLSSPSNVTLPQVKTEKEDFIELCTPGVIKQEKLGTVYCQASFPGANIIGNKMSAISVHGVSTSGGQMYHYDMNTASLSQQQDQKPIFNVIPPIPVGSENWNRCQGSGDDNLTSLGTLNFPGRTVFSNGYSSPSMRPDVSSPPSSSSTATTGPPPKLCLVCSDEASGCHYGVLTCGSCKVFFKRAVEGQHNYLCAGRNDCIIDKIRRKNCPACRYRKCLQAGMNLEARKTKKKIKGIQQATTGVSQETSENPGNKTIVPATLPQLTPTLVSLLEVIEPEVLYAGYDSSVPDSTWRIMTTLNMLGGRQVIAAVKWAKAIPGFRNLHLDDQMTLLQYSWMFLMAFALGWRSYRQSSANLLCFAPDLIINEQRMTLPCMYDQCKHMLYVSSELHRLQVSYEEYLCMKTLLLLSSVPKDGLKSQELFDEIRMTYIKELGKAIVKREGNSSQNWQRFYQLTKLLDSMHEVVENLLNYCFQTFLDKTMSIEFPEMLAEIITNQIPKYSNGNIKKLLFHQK

CCC1(CO)COCOC1
inactive: outcome [1] | Potency [2] | outcome [3] | outcome [4] | outcome [5] | Potency [6] | outcome [7] | Potency [8] | Potency [9]

O=c1[nH]ncc2ccccc12
inactive: outcome [1] | Potency [2] | outcome [3] | outcome [4] | outcome [5] | Potency [6] | outcome [7] | Potency [8] | Potency [9]

Cc1cc(C)c(N)cc1C
inactive: outcome [1] | Potency [2] | outcome [3] | outcome [4] | outcome [5] | Potency [6] | outcome [7] | Potency [10] | Potency [9]

CC(=O)[C@H]1[C@H](C#N)C[C@H]2[C@@H]3CC=C4C[C@@H](O)CC[C@]4(C)[C@H]3CC[C@@]21C
active: Potency [9] 10.6 µM
inactive: outcome [1] | Potency [2] | outcome [3] | outcome [4] | outcome [5] | Potency [6] | outcome [7] | Potency [10] | Potency [8]

O=C(O)CCc1nc(-c2ccccc2)c(-c2ccccc2)o1
inactive: outcome [1] | Potency [2] | outcome [3] | outcome [4] | outcome [5] | Potency [6] | outcome [7] | Potency [10] | Potency [8] | Potency [9]

CN1C(C(=O)Nc2ccccn2)=C(O)c2sccc2S1(=O)=O
inactive: fluorescence, % of fluorescein [1] -0.0339% [at 18.6 µM] | fluorescence, % of fluorescent control [2] 2.91% [at 18.6 µM] | activity change [3] -0.011% [at 18.6 µM] | fluorescence, % of fluorescent control [4] 0.306% [at 18.6 µM] | fluorescence, % of Rose Bengal [5] -0.0396% [at 18.6 µM] | fluorescence, % of fluorescent control [6] 0.579% [at 18.6 µM] | fluorescence, % of fluorescein control [7] -0.0069% [at 18.6 µM] | Potency [8] | Potency [9]

CCC(OCCCOC)OC(C)=O (stereo unspecified)
inactive: outcome [1] | Potency [2] | outcome [3] | outcome [4] | outcome [5] | Potency [6] | outcome [7] | Potency [9]

CN(C)CCN1C(=O)c2ccccc2N(C)c2ccccc21
inactive: outcome [1] | Potency [2] | outcome [3] | outcome [4] | Potency [6] | outcome [7] | Potency [10]

CO[C@]1(NC(=O)CSC(F)F)C(=O)N2C(C(=O)O)=C(CSc3nnnn3CCO)CO[C@H]21
inactive: outcome [1] | Potency [2] | outcome [3] | outcome [4] | Potency [6] | outcome [7] | Potency [10] | Potency [8] | Potency [9]

O=C1c2ccccc2C(=O)c2c(O)c(O)cc(O)c21
inactive: outcome [1] | Potency [2] | outcome [3] | Potency [6] | outcome [7] | Potency [10]

O=C1C(=O)c2ccccc2C(O)=C1C1CCC(c2ccc(Cl)cc2)CC1 (stereo unspecified)
inactive: fluorescence, % of fluorescein [1] -0.014% [at 18.6 µM] | fluorescence, % of fluorescent control [2] -0.0599% [at 18.6 µM] | activity change [3] -0.0167% [at 18.6 µM] | fluorescence, % of fluorescent control [4] 0.0147% [at 18.6 µM] | fluorescence, % of fluorescent control [6] 0.0263% [at 18.6 µM] | fluorescence, % of fluorescein control [7] 0.136% [at 18.6 µM] | fluorescence, % of fluorescent control [10] 0.0025% [at 18.6 µM]

C=C(C)C(=O)OCCOCCOC(=O)C(=C)C
inactive: outcome [1] | Potency [2] | outcome [3] | outcome [4] | Potency [6] | outcome [7] | Potency [10]

CCC(C)(C)OC
inactive: outcome [1] | Potency [2] | outcome [3] | outcome [4] | Potency [6] | outcome [7] | Potency [10]

CCC(=O)OC
inactive: outcome [1] | Potency [2] | outcome [3] | outcome [4] | Potency [6] | outcome [7] | Potency [10] | Potency [8]

O=c1[nH]c2ccc(Cl)cc2o1
inactive: Potency [2] | outcome [3] | outcome [4] | outcome [5] | Potency [6] | outcome [7]

C1C[C@@H]2[C@H]3CC[C@H](C3)[C@@H]2C1
inactive: Potency [2] | outcome [3] | outcome [4] | outcome [5] | Potency [6] | outcome [7]

CC(C)=CCC1C(=O)N(c2ccccc2)N(c2ccccc2)C1=O
inactive: outcome [1] | Potency [2] | outcome [3] | outcome [4] | Potency [6] | outcome [7]

COC(=O)CS
inactive: outcome [1] | Potency [2] | outcome [3] | outcome [4] | Potency [6] | outcome [7] | Potency [10]

O=C(CCc1ccc(O)cc1)c1c(O)cc(O)cc1O
inactive: outcome [1] | Potency [2] | outcome [3] | outcome [4] | Potency [6] | outcome [7] | Potency [10]

CCOc1ccccc1O[C@H](c1ccccc1)[C@H]1CNCCO1
inactive: outcome [1] | Potency [2] | outcome [3] | outcome [4] | Potency [6] | outcome [7] | Potency [10] | Potency [8] | Potency [9]

CCCCCCCCOc1ccc(C(=O)O)cc1
inactive: outcome [1] | Potency [2] | outcome [3] | outcome [4] | Potency [6] | outcome [7] | Potency [10]

CCC=CC#N
inactive: outcome [1] | Potency [2] | outcome [3] | outcome [4] | Potency [6] | outcome [7] | Potency [10] | Potency [9]

N#[N+]c1ccc2c(S(=O)(=O)[O-])cccc2c1O
inactive: outcome [1] | Potency [2] | outcome [3] | outcome [4] | Potency [6] | outcome [7] | Potency [10]

CC(=O)Oc1ccc([N+](=O)[O-])cc1CCl
inactive: outcome [1] | Potency [2] | outcome [3] | outcome [4] | Potency [6] | outcome [7]

c1ccc2c(c1)CCc1ccccc1N2
inactive: outcome [1] | Potency [2] | outcome [3] | outcome [4] | Potency [6] | outcome [7] | Potency [10]
